Laboratory results published in PubChem BioAssay (EPA / NIEHS).
Active and inactive are the calls of the source. How the source made its calls: active means hit-call score of the fitted dose curve at least 0.9, where 1 is the maximum; inactive means score below 0.9.

Experiments:
Settings in all cases: mRNA level, 48 h; actives raise or lower the signal
[1] = read-out: CYP2C9 (gene 1559); test: LTEA_HepaRG_CYP2C9: Life Technologies and Expression Analysis (LTEA) Assay for CYP2C9 using HepaRG (AID 2283484)
Method in brief: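 HepaRG, 48 h dosing, 8-pt half-log series, top 100 uM, 0.5% DMSO vehicle. Read-out: CYP2C9 transcript by TaqMan qRT-PCR, housekeeping-normalized (ACTB/GAPDH/POLR2A). Gain or loss fitted vs DMSO baseline.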

[2] = read-out: CYP2E1 (gene 1571); test: LTEA_HepaRG_CYP2E1: Life Technologies and Expression Analysis (LTEA) Assay for CYP2E1 using HepaRG (AID 2283485)
Method in brief: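 Readout is qRT-PCR of CYP2E1 mRNA, normalized to three housekeeping genes and fitted bidirectionally against 0.5% DMSO. HepaRG cells were dosed 48 h at eight concentrations, highest 100 uM with half-log dilutions.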

[3] = read-out: CYP4A11 (gene 1579); test: LTEA_HepaRG_CYP4A11: Life Technologies and Expression Analysis (LTEA) Assay for CYP4A11 using HepaRG (AID 2283486)
Method in brief: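 Differentiated HepaRG cells, 48 h after plating, exposed in duplicate for 48 h to 8 half-log concentrations up to 100 uM in 0.5% DMSO in serum-free induction medium. CYP4A11 mRNA measured by TaqMan qRT-PCR, normalized to ACTB, GAPDH and POLR2A.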

[4] = read-out: Cytochrome P450 3A4 (Homo sapiens) (UniProt P08684); test: LTEA_HepaRG_CYP3A4: Life Technologies and Expression Analysis (LTEA) Assay for CYP3A4 using HepaRG (AID 2283487)
Method in brief: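 HepaRG, 48 h exposure, 8-pt CRC from 100 uM (half-log), 0.5% DMSO, duplicates; serum-free induction medium. Readout: CYP3A4 mRNA, qRT-PCR, ACTB/GAPDH/POLR2A normalization. Bidirectional fit vs DMSO.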

[5] = read-out: DNA damage-inducible transcript 3 (DDIT3), DDIT3 (gene 1649); test: LTEA_HepaRG_DDIT3: Life Technologies and Expression Analysis (LTEA) Assay for DNA damage-inducible transcript 3 (DDIT3) using HepaRG (AID 2283488)
Method in brief: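 Cells are human HepaRG liver cells treated for 48 h with eight half-log concentrations up to 100 uM in 0.5% DMSO. Transcript levels come from qRT-PCR normalized to three housekeeping genes, with activity fitted in both directions relative to vehicle.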

[6] = read-out: Pro-epidermal growth factor (Homo sapiens) (UniProt P01133); test: LTEA_HepaRG_EGF: Life Technologies and Expression Analysis (LTEA) Assay for Epidermal growth factor (EGF) using HepaRG (AID 2283489)
Method in brief: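 HepaRG cells (~100,000/well, 48 h pre-culture) exposed in duplicate for 48 h in serum-free induction medium to 8 half-log concentrations up to 100 uM in 0.5% DMSO. EGF mRNA by qRT-PCR, normalized to ACTB/GAPDH/POLR2A; bidirectional fit versus DMSO.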

[7] = read-out: Early growth response protein 1 (EGR1) transcription factor, EGR1 (gene 1958); test: LTEA_HepaRG_EGR1: Life Technologies and Expression Analysis (LTEA) Assay for Early growth response protein 1 (EGR1) transcription factor using HepaRG (AID 2283490)
Method in brief: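 HepaRG, 48 h exposure, 8-pt half-log series from 100 uM, 0.5% DMSO vehicle; EGR1 transcript by TaqMan qRT-PCR (Fluidigm array), housekeeping-normalized; bidirectional fit relative to DMSO baseline.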

[8] = read-out: Ezrin (EZR), EZR (gene 7430); test: LTEA_HepaRG_EZR: Life Technologies and Expression Analysis (LTEA) Assay for Ezrin (EZR) using HepaRG (AID 2283491)
Method in brief: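 Read-out is EZR transcript level by qRT-PCR, normalized to three housekeeping genes and fitted bidirectionally against the DMSO control. Human HepaRG cells received test chemicals for 48 h at eight half-log concentrations up to 100 uM in 0.5% DMSO.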

[9] = read-out: Cytochrome P450 3A7 (Homo sapiens) (UniProt P24462); test: LTEA_HepaRG_CYP3A7: Life Technologies and Expression Analysis (LTEA) Assay for CYP3A7 using HepaRG (AID 2283492)
Method in brief: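 Differentiated HepaRG cells in serum-free induction medium exposed 48 h in duplicate to 8-point half-log series from 100 uM top in 0.5% DMSO. CYP3A7 mRNA by qRT-PCR, normalized to ACTB/GAPDH/POLR2A, bidirectional fit versus DMSO.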

[10] = read-out: CYP3A5 (gene 1577); test: LTEA_HepaRG_CYP3A5: Life Technologies and Expression Analysis (LTEA) Assay for CYP3A5 using HepaRG (AID 2283493)
Method in brief: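 Human HepaRG hepatic cells receive 48 h chemical treatment at eight concentrations (half-log steps from 100 uM) in 0.5% DMSO. Expression of CYP3A5 is quantified by Fluidigm qRT-PCR and normalized to three reference genes.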

[11] = read-out: Fatty Acid-Binding Protein 1 (FABP1), FABP1 (gene 2168); test: LTEA_HepaRG_FABP1: Life Technologies and Expression Analysis (LTEA) Assay for Fatty Acid-Binding Protein 1 (FABP1) using HepaRG (AID 2283494)
Method in brief: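 qRT-PCR readout of FABP1 transcript (normalized to three housekeeping genes) after 48 h chemical exposure of HepaRG cells; eight concentrations, half-log steps, max 100 uM, 0.5% DMSO vehicle; gain or loss fitted relative to DMSO baseline.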

[12] = read-out: Cytochrome P450 4A22 (Homo sapiens) (UniProt Q5TCH4); test: LTEA_HepaRG_CYP4A22: Life Technologies and Expression Analysis (LTEA) Assay for Cytochrome P450 4A22 (CYP4A22) using HepaRG (AID 2283495)
Method in brief: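 Differentiated HepaRG cells in serum-free induction medium exposed 48 h in duplicate to eight half-log concentrations up to 100 uM in 0.5% DMSO. CYP4A22 mRNA quantified by TaqMan qRT-PCR, normalized to ACTB, GAPDH and POLR2A; bidirectional fit versus DMSO.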

[13] = read-out: Cytochrome P450 7A1 (Homo sapiens) (UniProt P22680); test: LTEA_HepaRG_CYP7A1: Life Technologies and Expression Analysis (LTEA) Assay for Cytochrome P450 7A1 (CYP7A1) using HepaRG (AID 2283496)
Method in brief: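 HepaRG, 48 h exposure, 8-pt half-log series from 100 uM, 0.5% DMSO vehicle, duplicates. Readout: TaqMan qRT-PCR mRNA vs three housekeeping genes; bidirectional curve fit against DMSO baseline.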

[14] = read-out: Glutathione S-Transferase (GSTA2), GSTA2 (gene 2939); test: LTEA_HepaRG_GSTA2: Life Technologies and Expression Analysis (LTEA) Assay for Glutathione S-Transferase (GSTA2) using HepaRG (AID 2283497)
Method in brief: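 qRT-PCR readout of GSTA2 transcript, normalized to three housekeeping genes, fitted bidirectionally against 0.5% DMSO baseline. Differentiated HepaRG cells received compound for 48 h at 8 concentrations (top 100 uM, half-log steps).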

[15] = read-out: Glutamate-cysteine ligase catalytic (GCLC), GCLC (gene 2729); test: LTEA_HepaRG_GCLC: Life Technologies and Expression Analysis (LTEA) Assay for Glutamate-cysteine ligase catalytic (GCLC) using HepaRG (AID 2283498)
Method in brief: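 HepaRG, 48 h exposure, 8-pt half-log series from 100 uM, 0.5% DMSO vehicle; TaqMan qRT-PCR for GCLC mRNA, housekeeping-normalized; bidirectional curve fit vs DMSO baseline.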

[16] = read-out: growth arrest and DNA damage 45 (GADD45G), GADD45G (gene 10912); test: LTEA_HepaRG_GADD45G: Life Technologies and Expression Analysis (LTEA) Assay for growth arrest and DNA damage 45 (GADD45G) using HepaRG (AID 2283499)
Method in brief: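 Differentiated human HepaRG cells, 48 h post-plating, exposed 48 h in serum-free induction medium to 8 half-log concentrations (top 100 uM, 0.5% DMSO) in duplicate. GADD45G mRNA measured by Fluidigm TaqMan qRT-PCR, normalized to ACTB, GAPDH, POLR2A; bidirectional fit versus DMSO.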

[17] = read-out: Glutamate-cysteine ligase regulatory (GCLM), GCLM (gene 2730); test: LTEA_HepaRG_GCLM: Life Technologies and Expression Analysis (LTEA) Assay for Glutamate-cysteine ligase regulatory (GCLM) using HepaRG (AID 2283500)
Method in brief: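 Endpoint is GCLM transcript level by qRT-PCR, normalized to three housekeeping genes, after 48 h chemical exposure of human HepaRG cells (0.5% DMSO vehicle, top 100 uM, half-log dilutions). Fitting was bidirectional relative to DMSO.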

[18] = read-out: Glutathione S-transferase M3 (GSTM3), GSTM3 (gene 2947); test: LTEA_HepaRG_GSTM3: Life Technologies and Expression Analysis (LTEA) Assay for Glutathione S-transferase M3 (GSTM3) using HepaRG (AID 2283501)
Method in brief: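 Differentiated human HepaRG cells were exposed in duplicate for 48 h in serum-free induction medium, 8 points from 100 uM top in half-log steps, 0.5% DMSO. GSTM3 mRNA was measured by TaqMan qRT-PCR, normalized to ACTB, GAPDH and POLR2A; bidirectional fit versus DMSO.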

[19] = read-out: Heat shock 70 kDa protein 1 (HSPA1A), gene 3303; test: LTEA_HepaRG_HSPA1A: Life Technologies and Expression Analysis (LTEA) Assay for Heat shock 70 kDa protein 1 (HSPA1A) using HepaRG (AID 2283502)
Method in brief: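 Cells were plated and cultured for 48 h, then switched to serum-free induction medium. Chemicals were added at eight half-log concentrations up to 100 uM for 48 h. RNA was then isolated and HSPA1A measured by qRT-PCR with bidirectional curve fitting against DMSO.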

[20] = read-out: Hypoxia-inducible factor 1-alpha (Homo sapiens) (UniProt Q16665); test: LTEA_HepaRG_HIF1A: Life Technologies and Expression Analysis (LTEA) Assay for Hypoxia-inducible factor 1 (HIF1A) Trancription factor using HepaRG (AID 2283503)
Method in brief: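 HIF1A transcript level read by qRT-PCR (ACTB, GAPDH, POLR2A normalization) after 48 h chemical exposure of HepaRG cultures. Eight half-log concentrations, top 100 uM, 0.5% DMSO vehicle, duplicates; bidirectional curve fit against DMSO baseline.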

Measured: AC50

Cytochrome P450 3A7 (Homo sapiens), sequence (P24462 whole entry, looked up): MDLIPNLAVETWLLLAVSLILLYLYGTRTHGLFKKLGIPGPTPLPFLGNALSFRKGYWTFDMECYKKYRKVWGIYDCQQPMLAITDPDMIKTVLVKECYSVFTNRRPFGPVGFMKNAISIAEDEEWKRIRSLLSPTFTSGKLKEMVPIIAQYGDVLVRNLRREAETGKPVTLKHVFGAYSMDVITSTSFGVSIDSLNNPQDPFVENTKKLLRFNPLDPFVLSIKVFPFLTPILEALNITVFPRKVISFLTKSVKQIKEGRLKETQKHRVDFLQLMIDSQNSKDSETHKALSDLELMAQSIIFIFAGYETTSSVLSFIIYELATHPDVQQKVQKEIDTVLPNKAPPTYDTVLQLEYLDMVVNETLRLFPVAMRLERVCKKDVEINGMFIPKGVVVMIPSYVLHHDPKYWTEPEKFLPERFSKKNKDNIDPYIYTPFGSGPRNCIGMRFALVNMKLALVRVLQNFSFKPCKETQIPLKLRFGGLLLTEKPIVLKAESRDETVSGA
Hypoxia-inducible factor 1-alpha (Homo sapiens), sequence (Q16665 whole entry, looked up): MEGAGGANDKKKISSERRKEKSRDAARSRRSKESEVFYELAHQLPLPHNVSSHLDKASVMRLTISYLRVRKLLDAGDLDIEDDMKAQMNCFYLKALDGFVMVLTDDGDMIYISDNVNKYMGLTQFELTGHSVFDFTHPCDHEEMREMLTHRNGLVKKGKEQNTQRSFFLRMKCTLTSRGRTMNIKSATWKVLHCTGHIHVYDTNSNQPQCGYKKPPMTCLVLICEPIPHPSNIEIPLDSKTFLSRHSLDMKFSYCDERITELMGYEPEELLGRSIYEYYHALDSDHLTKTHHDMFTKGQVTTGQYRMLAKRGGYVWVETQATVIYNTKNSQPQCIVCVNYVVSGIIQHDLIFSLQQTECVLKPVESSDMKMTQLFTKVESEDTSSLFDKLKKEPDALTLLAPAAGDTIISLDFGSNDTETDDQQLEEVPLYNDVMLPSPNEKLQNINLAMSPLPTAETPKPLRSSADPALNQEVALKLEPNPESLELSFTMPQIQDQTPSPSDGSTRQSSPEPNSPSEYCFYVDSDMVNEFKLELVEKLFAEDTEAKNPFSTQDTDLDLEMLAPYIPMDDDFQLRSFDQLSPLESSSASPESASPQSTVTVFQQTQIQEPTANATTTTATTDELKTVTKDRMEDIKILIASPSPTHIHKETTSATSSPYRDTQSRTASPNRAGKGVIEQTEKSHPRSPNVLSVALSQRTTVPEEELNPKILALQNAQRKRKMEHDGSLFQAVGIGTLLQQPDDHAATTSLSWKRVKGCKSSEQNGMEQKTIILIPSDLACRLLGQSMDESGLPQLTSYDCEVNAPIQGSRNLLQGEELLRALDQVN
Cytochrome P450 3A4 (Homo sapiens), sequence (P08684 whole entry, looked up): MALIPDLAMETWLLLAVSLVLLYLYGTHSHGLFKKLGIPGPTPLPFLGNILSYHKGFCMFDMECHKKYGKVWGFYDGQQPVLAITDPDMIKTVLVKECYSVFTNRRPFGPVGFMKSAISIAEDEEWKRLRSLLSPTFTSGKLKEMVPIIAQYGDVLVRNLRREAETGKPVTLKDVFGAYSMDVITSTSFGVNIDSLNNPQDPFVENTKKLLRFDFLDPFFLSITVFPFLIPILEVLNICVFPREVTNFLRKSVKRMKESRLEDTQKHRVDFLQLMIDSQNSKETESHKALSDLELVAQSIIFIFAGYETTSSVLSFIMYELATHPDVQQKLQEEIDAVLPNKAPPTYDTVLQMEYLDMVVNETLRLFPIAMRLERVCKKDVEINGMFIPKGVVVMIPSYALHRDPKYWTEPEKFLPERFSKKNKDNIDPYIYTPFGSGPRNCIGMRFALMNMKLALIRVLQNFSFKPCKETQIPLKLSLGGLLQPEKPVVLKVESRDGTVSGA

CCc1cc(SCc2sc(-c3ccc(C(F)(F)F)cc3)nc2CN2CCN(c3ccc(OC)cc3)CC2)ccc1OCC(=O)O
active: [1] 76.6 µM | [2] 75.4 µM | [3] 74.7 µM | [4] 7.66 µM | [5] 3.85 µM | [7] 51.9 µM | [8] 94.3 µM | [9] 8.73 µM | [10] 10.9 µM | [11] 76.8 µM | [12] 8.62 µM | [13] 7.1 µM | [14] 77 µM | [15] 94.1 µM | [16] 91.2 µM | [17] 26.5 µM | [19] 89.4 µM | [20] 91.1 µM
inactive: [6] | [18]

CC1=CC(=O)CC(C)(C)C1
inactive: all assays above

O=C(O)CC(O)C(=O)O (centres undefined)
inactive: all assays above

O=C(CCCCCCCCc1cccnc1)N1CCC(C=C(c2ccccc2)c2ccccc2)CC1
active: [1] 31.2 µM | [2] 14.1 µM | [3] 12.6 µM | [4] 32 µM | [5] 22.1 µM | [7] 12.2 µM | [8] 13.1 µM | [11] 26.9 µM | [12] 22.7 µM | [13] 27.1 µM | [14] 28.7 µM | [15] 12.5 µM | [16] 22.8 µM | [17] 12.8 µM | [19] 81 µM | [20] 77.2 µM
inactive: [6] | [9] | [10] | [18]

CCCN(C1CCN(C(=O)C2CCNCC2)CC1)[C@@H]1CCc2ccc(OC)cc2C1
inactive: [6] | [7] | [8] | [16] | [17]
active: [1] 80.3 µM | [2] 67.4 µM | [3] 90.7 µM | [4] 86.7 µM | [5] 50 µM | [9] 86.4 µM | [10] 80.3 µM | [11] 83.5 µM | [12] 88.2 µM | [13] 77.3 µM | [14] 81 µM | [15] 50 µM | [18] 50 µM | [19] 79.6 µM | [20] 88.2 µM

COC(=O)c1ccccc1O
inactive: all assays above

CCOCCOCCOCCO
inactive: all assays above

CC[C@H]1CC[C@H](NCc2cc3c(cc2OC)[C@H]2C[C@H]2C(=O)N3C)[C@H](c2ccccc2)N1
active: [2] 50 µM | [3] 81.8 µM | [4] 14.2 µM | [5] 50 µM | [9] 8.34 µM | [10] 50 µM | [12] 76.8 µM | [16] 50 µM
inactive: all other assays above

CN(C)c1ccc(N=NS(=O)(=O)O)cc1
active: [2] 22 µM | [11] 50 µM | [12] 9.92 µM | [13] 2.51 µM | [17] 50 µM
not listed: [10]
inactive: all other assays above
